From PubChem BioAssay AID588689 (Southern Research Specialized Biocontainment Screening …, 2011) come the findings set out here.

Hit rate of the full screen: of about 340,000 compounds, about 1,000 (0.29%) were called active. No stated cut-off is given here; in the data, inconclusive means inhibition above about 29% without an active follow-up result; inactive means below that. The list is a sample of the results. Measured potencies and affinities stand elsewhere.

The assay addresses Genome polyprotein (Dengue virus type 2 (strain 16681-PDK53)) (UniProt P29991). Put plainly: flavivirus cap methylation enzyme inhibition – biochemical, confirmation dose response, primary screen (AID 588689). To be noted: Dengue-2 NS5 methyltransferase capping enzyme assay, at 25 µM, stronger effect = higher value.
Where [1] appears, read: measured here: pilot screen replicate inhibition.

A word on the inhibition: it is the drop in the measured response relative to a control, in per cent. As to `COc1ccc(NC(=O)Nc2ccc3c(c2)CCC3)cc1`, the inhibition is 1.61% (inactive).

`Cc1nnc(Sc2cc(NCCO)c([N+](=O)[O-])c3nonc23)s1`: the inhibition was 1.46% (inactive).

Regarding `CN(CCO)c1cc(Sc2nc3ccccc3s2)c2nonc2c1[N+](=O)[O-]`, the inhibition is 48.2% (inactive).

For `Cc1nnc(Sc2cc(NCCCO)c([N+](=O)[O-])c3nonc23)s1`, the inhibition is 18.5% (inactive).

In the case of `CCC(=O)OCCNc1cc(Sc2nc3ccccc3[nH]2)c2nonc2c1[N+](=O)[O-]`, the inhibition was 29.8% (inactive).

For `CCCC(=O)OCCNc1cc(Sc2nc3ccccc3[nH]2)c2nonc2c1[N+](=O)[O-]`, the inhibition was 20.4% (inactive).

For the compound `Cc1ccc(Sc2cc(NCCCO)c([N+](=O)[O-])c3nonc23)cc1`, the inhibition is 16.2% (inactive).

As for `C[C@@H]1CC=C[C@@H]2[C@H]1C(=O)N(Cc1ccccc1)[C@H]2c1cccc(C#Cc2ccccc2)c1`, the inhibition is -4.3% (inactive). Also, the inhibition under setting [1] was -5.45%.

`CC(C)=CCC(C)(C)C1OCCN1C(=O)c1ccccc1` (stereo not given): the inhibition was -7.18% (inactive).

For the compound `Cc1cc(Br)ccc1NC(=O)CN(C)C(=O)C1CCN(C(=O)c2ccc(Cl)cc2)CC1`, the inhibition is -3.75% (inactive).

As for `O=C1OC(c2ccccc2)c2ccc3ccccc3c21` (stereo not given), the inhibition is -10.9% (inactive).

As for `CCOc1ccc2c(C)c(Cl)c(=O)oc2c1`, the inhibition was -0.69% (inactive).

Turning to `OCCN1CCN(c2cc(-c3ccccc3)c3ccccc3n2)CC1`, the inhibition is -4.36% (inactive).

As to `Cc1ccc(NC(=O)COC(=O)c2c(C)nn(-c3ccccc3)c2C)cc1`, the inhibition was 7.29% (inactive).

With `Cc1ccc(/C=C2\SC(=S)N(CCC(=O)NNS(=O)(=O)c3ccc(C)cc3)C2=O)cc1`, the inhibition was -5.09% (inactive).

`C=CCOc1ccc(/C=C2\SC(=S)N(N3CCOCC3)C2=O)cc1`: the inhibition was -7.66% (inactive).

For `CC(=O)NN1C(=O)/C(=C\c2ccccc2)SC1=S`, the inhibition is -3.17% (inactive).

On to `COc1cccc(-n2nnnc2SCC(=O)NCc2ccco2)c1`, for which the inhibition is -6.77% (inactive).

Turning to `O=C(NCCc1c[nH]c2ccccc12)c1ccco1`, the inhibition is -0.82% (inactive).

For the compound `O=C(CNC(=O)C(c1ccccc1)c1ccccc1)N/N=C\c1ccc(C(=O)O)cc1`, the inhibition was 0% (inactive).

On to `Cc1ccc(S(=O)(=O)N2CCN(S(=O)(=O)N3CCOCC3)CC2)cc1C`, for which the inhibition is 2.05% (inactive).

As for `COc1ccc(/C=N/NC(=O)CCN2CCN(c3ccccc3)CC2)c(OC)c1OC`, the inhibition is -0.66% (inactive).

In the case of `Cc1cc(/C=N/NC(=O)c2ccccc2F)c(C)n1-c1ccccc1`, the inhibition is -8.18% (inactive).

For the compound `O=C(CCc1ccc(S(=O)(=O)N2CCOCC2)cc1)N/N=C/c1ccc(F)cc1F`, the inhibition was -6.07% (inactive).

As for `CCn1c(C)nc2cc(C(=O)N/N=C/c3cccc(O)c3O)ccc21`, the inhibition was -0.82% (inactive).

As to `CCn1c(C)nc2cc(C(=O)N/N=C/c3cccc(OC)c3O)ccc21`, the inhibition was -3.68% (inactive).

For `O=C(CCc1ccc(S(=O)(=O)N2CCOCC2)cc1)N/N=C/c1cccc(O)c1`, the inhibition is -1.28% (inactive).

Consider `COc1ccc(/C=N/NC(=O)c2cc(C)n(-c3ccccc3)c2C)cc1OC`, for which the inhibition was -10.9% (inactive).

As to `O=C(CCN1CCN(c2ccccc2)CC1)N/N=C/c1ccccc1O`, the inhibition was -10.4% (inactive).

On to `CCOC(=O)CN1C(=O)N[C@@H](c2cccs2)C(C(=O)OC)=C1C`, for which the inhibition is -0.8% (inactive).

For `Cn1ccnc1C(=O)c1cc(SCC(=O)NC2CC2)nc2ccccc12`, the inhibition was 0.73% (inactive).

As to `O=C(NCc1nnnn1-c1ccc(F)cc1)c1cc2ccccc2o1`, the inhibition is 9.89% (inactive).

Regarding `CCCCCCCCN1[C@@H](CC(=O)OCC)c2cc(C(F)(F)F)ccc2S1(=O)=O`, the inhibition is -6.14% (inactive).

As to `CC(C)COc1cccc(C(=O)N(C)CC(=O)Nc2cccc3ccccc23)c1`, the inhibition is -6.94% (inactive).

As to `Cc1cccc(CC(=O)Nc2ccon2)c1`, the inhibition was -7.18% (inactive). In addition, the inhibition under setting [1] is 1.51%.

Turning to `NS(=O)(=O)c1ccc(N/N=C/c2ccc(O)cc2O)c([N+](=O)[O-])c1`, the inhibition was 27.2% (inactive).

As to `NS(=O)(=O)c1ccc(N/N=C/c2ccccc2C(=O)O)c([N+](=O)[O-])c1`, the inhibition is 4.52% (inactive).

As to `COc1cc(/C=N/Nc2ccc([N+](=O)[O-])cc2S(=O)(=O)N2CCOCC2)cc(OC)c1OC`, the inhibition was -2.58% (inactive).

Turning to `O=[N+]([O-])c1ccc(N/N=C/c2cccc(O)c2O)c(S(=O)(=O)N2CCOCC2)c1`, the inhibition is 6.18% (inactive).

On to `Cc1c(OCC(=O)N2CCC(C(N)=O)CC2)ccc2c3c(c(=O)oc12)CCCC3`, for which the inhibition was -4.35% (inactive).

Regarding `CCOCCCNC(=O)CCc1nnc2n(CCC(C)C)c(=O)c3ccccc3n12`, the inhibition is -4.57% (inactive).

As for `CCOc1cc(NC(=S)NCCCN2CCOCC2)c(OCC)cc1NC(=O)C1CCCCC1`, the inhibition was -10.9% (inactive).

For the compound `CC(=O)Nc1ccc2c(c1)CCc1ccccc1-2`, the inhibition is -9.7% (inactive).

`O=C(O)CCCc1ccc2c(c1)CCc1ccccc1-2`: the inhibition was -0.8% (inactive).

`CCN(CC(=O)NCc1cccs1)S(=O)(=O)c1ccccc1Cl`: the inhibition was 0% (inactive).

As for `O=C(NCc1ccncc1)C(=O)NCC1OCCN1S(=O)(=O)c1ccc(F)cc1` (stereo not given), the inhibition is -3.87% (inactive).

On to `CCC(COC(C)=O)Nc1nc2c([nH]1)c(=O)n(C)c(=O)n2C` (stereo not given), for which the inhibition is 9.2% (inactive).

As to `COC(=O)C1=C(C(=O)OC)C(c2ccc(OC)c(OC)c2)c2sc(=O)[nH]c2S1` (stereo not given), the inhibition is 18% (inactive).

Consider `COC(=O)c1cc(OC)nc2ccc(Br)cc12`, for which the inhibition is 4.64% (inactive).

`COC(=O)c1sc2ccccc2c1N`: the inhibition is -9.74% (inactive).

For the compound `COC(=O)C1=C(C(=O)OC)C(c2cc([N+](=O)[O-])ccc2O)c2sc(=O)[nH]c2S1` (stereo not given), the inhibition is -1.58% (inactive).

As for `Cc1ccnc(NC(=O)C2CCCN(c3ncnc4c3nc3n4CCCCC3)C2)c1` (stereo not given), the inhibition was 0.45% (inactive).

Regarding `CCOc1cc(/C=N/NC(=O)CSc2nnc(C)s2)ccc1OCc1ccccc1Cl`, the inhibition is 8.09% (inactive).

Regarding `COc1ccc(/C=N/N=C2/NC(=O)C(CC(=O)O)S2)cc1OCc1ccc(Cl)cc1` (stereo not given), the inhibition is 13.3% (inactive).

As to `COc1cc(/C=N/NC(=O)CC2(C)OCCCO2)ccc1OCc1ccc(Cl)cc1Cl`, the inhibition was -4.47% (inactive).

Consider `COc1cc(/C=N/N=C2/NC(=O)C(CC(=O)O)S2)ccc1OCc1ccc(Cl)cc1` (stereo not given), for which the inhibition is 16.7% (inactive).

For `CCOc1cc(/C=N/N=C2/NC(=O)C(CC(=O)O)S2)ccc1OCc1ccc(Cl)cc1Cl` (stereo not given), the inhibition was 25.1% (inactive).

For `COc1ccc(/C=N/N=C2/NC(=O)C(CC(=O)O)S2)cc1OCc1ccccc1Cl` (stereo not given), the inhibition was 17.8% (inactive).

With `O=C1CCc2nc3ccccc3c(=O)n2N1`, the inhibition is -1.38% (inactive).

Consider `COc1cccc(C(CNc2ccc(S(=O)(=O)N3CCN(C)CC3)cc2[N+](=O)[O-])N(C)C)c1` (stereo not given), for which the inhibition was 2.89% (inactive).

On to `Cc1onc(-c2c(F)cccc2Cl)c1C(=O)NNC(=O)C1CCN(Cc2cccc(F)c2)CC1`, for which the inhibition is -7.02% (inactive).

As for `COc1ccc(S(=O)(=O)NNC(=O)c2cccs2)cc1`, the inhibition was -2.33% (inactive).

In the case of `COc1cc(C(=O)Nc2c(C(=O)O)[nH]c3ccccc23)cc(OC)c1OC`, the inhibition is -6.62% (inactive).

Consider `O=C(O)c1[nH]c2ccc([N+](=O)[O-])cc2c1-c1ccccc1`, for which the inhibition was 10.3% (inactive).

As to `O=c1[nH]c2ccccc2c(O)c1-c1ccccc1[N+](=O)[O-]`, the inhibition was -7.29% (inactive).

Consider `COc1ccc(S(=O)(=O)Nc2c(C(=O)O)[nH]c3ccccc23)cc1OC`, for which the inhibition is 1.6% (inactive).

Take `CSc1nsc(SCC(=O)Nc2ccc(NC(C)=O)cc2)n1`: the inhibition is 2.42% (inactive).

Turning to `COc1ccccc1CNS(=O)(=O)c1cccc2nsnc12`, the inhibition is 3.22% (inactive).

With `Cc1ccc(NC(=O)CSCC(=O)NCc2cccc(C(F)(F)F)c2)cc1`, the inhibition is 0.73% (inactive).

As to `O=C(CSc1nc(O)c(C(c2ccccc2)c2ccccc2)c(=O)[nH]1)N1CCOCC1`, the inhibition was -5.31% (inactive).

As for `Cc1ccccc1-n1cnnc1SCC(=O)Nc1cccnc1Cl`, the inhibition is 2.99% (inactive).

For the compound `CCCCOC(=O)c1ccc(NC(=O)C(=O)NCc2cccnc2)cc1`, the inhibition was -1.56% (inactive).

`N=C1C(c2nc3ccccc3s2)=C(O)CN1Cc1ccco1`: the inhibition was -1.36% (inactive).

In the case of `Nc1nc(CSC(=S)N2CCOCC2)nc(Nc2ccccc2)n1`, the inhibition is 1.28% (inactive).

Regarding `Cc1ccc(CNC(=O)C2CCC(=O)N2C(C)C)cc1` (stereo not given), the inhibition is -1.99% (inactive).

As to `O=C(NN1C(=O)/C(=C/c2ccc(O)c([N+](=O)[O-])c2)SC1=S)c1ccccc1Cl`, the inhibition is -3.59% (inactive).

As to `COc1cc(/C=C2\SC(=O)N(c3ccccc3Cl)C2=O)cc([N+](=O)[O-])c1O`, the inhibition is -6.99% (inactive).

`CCc1cccc(N(C(=O)c2csnn2)C(C(=O)NC(C)(C)C)c2ccccn2)c1` (stereo not given): the inhibition is -5.18% (inactive).

In the case of `CCC(C)NC(=O)Nc1ccccc1C` (stereo not given), the inhibition is -2.79% (inactive).

For the compound `CCC(=O)c1ccc(OCC(O)CN2CCN(S(=O)(=O)N3CCCCC3)CC2)cc1` (stereo not given), the inhibition is 5.46% (inactive).

Take `O=c1oc2ccccc2c2c1C(O)CO2` (stereo not given): the inhibition was -7.16% (inactive).

As for `Cc1c(O)c2ccccc2oc1=O`, the inhibition is -7.95% (inactive).

As for `OCC1OC2C(NC(=S)N2c2ccccc2)C(O)C1O` (stereo not given), the inhibition is 0.77% (inactive).

Regarding `COc1ccc(C(c2c(C)[nH][nH]c2=O)c2c(C)[nH][nH]c2=O)cc1Br`, the inhibition was -3.47% (inactive).

For `Oc1ccccc1O`, the inhibition was 0.73% (inactive).

With `Nc1ccccc1O`, the inhibition is -6.55% (inactive).

`O=C(Nc1ccc2c(c1)OCO2)N1CCN(Cc2ccco2)CC1`: the inhibition was 0% (inactive).

For `COc1ccc(N2C(=O)/C(=C/c3ccc([N+](=O)[O-])cc3)N=C2C)c(OC)c1`, the inhibition was -3.69% (inactive).

For the compound `COc1ccc(OC)c(N2C(=O)c3cccnc3C2=O)c1`, the inhibition is 0.65% (inactive). Further, the inhibition under setting [1] is 1.22%.

For the compound `COc1ccc(OC)c(N2C(=O)CCCC2=O)c1`, the inhibition was -1.93% (inactive).

As for `COc1ccc(NCc2ccc([N+](=O)[O-])s2)c(OC)c1`, the inhibition is 7.28% (inactive).

As to `COc1ccc(NC(=S)N2CCC(C(=O)c3ccc(C)cc3)CC2)cc1`, the inhibition was -11.5% (inactive).
